# Experimental data from PubChem BioAssay (NCI).
# The panel holds about 83,000 compounds, 20% with a hit somewhere; the sample as a whole holds those more often.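 96-well plates, one dose, 48 hours. Percent growth reported; active if below 10.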 Values without a mark were called inactive. Active and inactive are the calls of the source.
# Key:
# Test in all cases: NCI-60 one-dose screen, 48 h (100 = growth as untreated, 0 = no growth, -100 = all killed)
# Settings in all cases: 10 µM unless noted
# T-47D breast = test system: T-47D breast
# BT-549 breast = test system: BT-549 breast
# MDA-MB-435 melanoma = test system: MDA-MB-435 melanoma
# SW-620 colon = test system: SW-620 colon
# MCF7 breast = test system: MCF7 breast
# HCT-116 colon = test system: HCT-116 colon
# HCC-2998 colon = test system: HCC-2998 colon
# KM12 colon = test system: KM12 colon
SMILES,growth (T-47D breast),growth (BT-549 breast),growth (MDA-MB-435 melanoma),growth (SW-620 colon),growth (MCF7 breast),growth (HCT-116 colon),growth (HCC-2998 colon),growth (KM12 colon)
COc1cc(NC(=O)CCl)ccc(=O)c1,67.1%,58.9%,69.8%,69.8%,56.8%,62.6%,105%,89.6%
COc1ccc(C(=O)/C=C/c2ccc(/C=C/c3cc(OC)c(OC)c(OC)c3)cc2)cc1,43.4%,41.6%,41%,39.3%,30.6%,17.5%,94.1%,29.2%
O=C(O)C(=Cc1c2ccccc2cc2ccccc12)C(=O)O,90.5%,105%,109%,105%,97.5%,97.7%,100%,109%
CCOc1ccc(/C=C/C=N/NC(N)=S)cc1,38.2%,57.4%,88.9%,87.2%,43.5%,70.1%,70.1%,84%
CC(C)(C)OC(=O)N[C@@H](Cc1ccccc1)C(=O)N(Cc1ccccc1)C1(C(=O)NCc2ccccc2)CCN(Cc2ccccc2)CC1,38%,71%,41%,22.9%,25.2%,20.9%,47%,18.7%
Cc1cc(C)c2c(=O)[nH]c(SCC(=O)Nc3cccc(S(=O)(=O)N(C)C)c3)nc2n1,92.4%,103%,105%,105%,97.4%,97.1%,106%,112%
COc1cc(C2C=C(C)N=C3SC=C(C)N32)cc(OC)c1OC (stereo unspecified),7.98% (active),-49.9% (active),-33.3% (active),-44.5% (active),-14.8% (active),-67.5% (active),-90.5% (active),-77% (active)
O=[N+]([O-])c1ccc(S(=O)(=O)N2CCN(c3ccnc4cc(Cl)ccc34)CC2)c([N+](=O)[O-])c1,60.3%,97.6%,98.1%,40.5%,52.7%,77.5%,106%,103%
Cc1nc(Nc2cccnc2)sc1C(=O)/C=C/c1ccc(Cl)cc1,24.8%,15.2%,5.05% (active),6.92% (active),13.2%,26.8%,84.8%,12.9%
O=C1NC(Cc2c[nH]c3ccccc23)C(=O)N1Cc1ccc(Cl)cc1 (stereo unspecified),94.3%,96.3%,92.2%,98.4%,98%,93.4%,131%,99.3%
c1cncc(CNc2ccccc2-c2nnc(Nc3ccc4c(c3)OCCO4)o2)c1,73.6%,16.6%,-20.3% (active),23.2%,20.9%,9.5% (active),9.58% (active),3.03% (active)
CN(C)c1ccc(/C=C\N=Nc2ccc(Br)cc2)cc1,37.1%,69.1%,41.7%,29.5%,36.8%,50.6%,83%,29.6%
O=C(Nc1ccc(Br)c(Cl)c1)c1cc(F)ccc1O,3.88% (active),-39% (active),-11.3% (active),7.76% (active),2.5% (active),-21.8% (active),14.7%,2.98% (active)
Cc1cc(-c2ccccc2)c(C)n1Cc1ccc(Cl)cc1,50.5%,37.7%,-18.4% (active),22.7%,23.5%,15%,74.2%,27.6%
CCN(CC)S(=O)(=O)c1ccc2[nH]c(=O)cc(C(=O)Nc3ccc(OC)cc3OC)c2c1,101%,136%,108%,108%,99.6%,97.3%,75.3%,110%
CC(C)C[C@H](NC(=O)[C@@H](Cc1ccccc1)n1ccc(Nc2ccccc2)cc1=O)B(O)O,-15.4% (active),-10.5% (active),-51.3% (active),-10.4% (active),21.1%,-37.9% (active),-83.8% (active),-55.1% (active)
COc1ccc(S(=O)(=O)Nc2cc(/C=C\c3cc(OC)c(OC)c(OC)c3)cc(OC)c2OC)cc1OC,43.8%,47%,-66.5% (active),25.5%,18.1%,15.6%,21.1%,21.7%
O=S(=O)(c1ccccc1)n1ccc(-c2ccc3c(c2)CCO3)n1,68.8%,96%,104%,93.6%,83.2%,89.1%,90.8%,91.9%
C[C@]12CC[C@@H]3c4cc(O)c(O)cc4CC[C@H]3[C@@H]1CC[C@@H]2O,30.4%,37.7%,-45% (active),30.7%,17.8%,37.9%,91.4%,74.5%

SMILES,growth (T-47D breast),growth (BT-549 breast),growth (MDA-MB-435 melanoma),growth (SW-620 colon),growth (MCF7 breast),growth (HCT-116 colon),growth (HCC-2998 colon),growth (KM12 colon)
CN(C)C/C=C/C(=O)Nc1cc2c(Nc3cccc(Cl)c3F)ncnc2cc1OCCOC(F)F,-4.28% (active),41%,15.4%,31%,35.1%,25.7%,68.3%,80.7%
NC(N)=NC(N)=Nc1ccccc1-c1ccccc1,108%,131%,103%,107%,110%,102%,105%,107%
COc1ccc(/C(=N/O)c2cc(OC)c(OC)c(OC)c2)c(OC)c1N,27.2%,36.2%,-42.3% (active),17.4%,21%,20.6%,73.4%,23.8%
CC(=O)Oc1cccc(OC(C)=O)c1OC(C)=O,97.1%,94.3%,94.6%,114%,88.7%,89.5%,92.1%,105%
COc1cc(OC)c(C(=O)/C=C/c2cccc(C(F)(F)F)c2)c(OC)c1,16.4%,-2.51% (active),16.2%,0.796% (active),17%,2.79% (active),29.1%,11%
O=C(Nc1ccc(F)c(Cl)c1)c1n[nH]c(=O)c2ccccc12,81.1%,132%,93.2%,107%,60.6%,101%,103%,92.4%
Cn1c(C(N)=O)cc2c1-c1nc(NC3CCCCC3)ncc1CCC2,105%,80.7%,96.5%,89.7%,90.6%,88.1%,97.5%,104%
COc1ccc(-c2nc3sccn3c2-c2ccnc(NCCCNS(=O)(=O)c3ccc4ccccc4c3)n2)cc1,32.6%,65.3%,50%,105%,52.2%,60.2%,84.1%,50.1%
CN1C(=O)[C@H]2c3c1cccc3[C@@]13NC(=O)O[C@H]1[C@H](CCC3(C)C)C2(C)C,87.8%,102%,102%,114%,99.7%,103%,106%,103%
C=C1C(=O)O[C@H]2[C@H]1CC/C(COC(=O)NCc1cc(OC)cc(OC)c1)=C\CC[C@@]1(C)O[C@@H]21,-8.17% (active),-5.77% (active),-29.1% (active),-50.5% (active),0.19% (active),-60.4% (active),63.8%,45.1%
COc1ccc(C2SCC(=O)N2NC(=O)c2ccc(NC(=O)c3ccccn3)cc2)cc1OC (stereo unspecified),97.8%,102%,104%,104%,104%,100%,104%,95.8%
CCCC1OC(c2ccc(C(C)C)cc2)OCC1CC (stereo unspecified),85.7%,102%,105%,112%,94.7%,93.9%,103%,107%
O=C(Nc1ccc(Cl)cc1)c1cc(-c2ccc(F)cc2)c2sc(=O)[nH]c2n1,3.75% (active),-13.1% (active),8.39% (active),14.5%,4.61% (active),3.3% (active),22%,6.83% (active)
O=C1CCC/C=C\C[C@H]2C=CC(=O)/C2=C/C[C@H](C/C=C\CC(F)(F)F)O1,6.6% (active),-18% (active),-22.8% (active),-15.7% (active),6.19% (active),-51.4% (active),-83.7% (active),-71.3% (active)
COc1cc(CNC(=O)CCSc2nc3ccccc3c(=O)n2Cc2cc(OC)c(OC)c(OC)c2)cc(OC)c1OC,29.3%,48.3%,-28.7% (active),23.9%,15.4%,17%,86%,17.3%
COc1cc(-c2n[nH]nc2-c2ccc3c(c2)OCCO3)cc(OC)c1OC,40.5%,12%,-11.4% (active),19.4%,9.04% (active),8.07% (active),10.1%,9.43% (active)
O=C(CNC1CCCCC1)Nc1ccc(-c2nc3ccccc3s2)cc1,69.1%,87.6%,90.4%,100%,28%,77%,87.3%,83.9%
Cc1ccc(-c2csc3nc(C)c(CCCl)c(=O)n23)cc1,76.7%,119%,97.3%,99.2%,78.3%,89.4%,109%,103%
COc1cc(Cn2c(SCCC(=O)Nc3ccc(F)cc3)nc3ccccc3c2=O)cc(OC)c1OC,77.8%,92.6%,106%,97.9%,91%,65.3%,95.7%,99.3%

SMILES,growth (T-47D breast),growth (BT-549 breast),growth (MDA-MB-435 melanoma),growth (SW-620 colon),growth (MCF7 breast),growth (HCT-116 colon),growth (HCC-2998 colon),growth (KM12 colon)
C=C1C(=O)O[C@H]2[C@H]1CC/C(COC(=O)NCCc1ccc(Br)cc1)=C\CC[C@@]1(C)O[C@@H]21,-21% (active),-9.87% (active),23.9%,-55.6% (active),4.4% (active),-72.1% (active),71.1%,55.4%
CC(C)C[C@H](NC(=O)[C@H](Cc1ccccc1)n1ccc(N2CCCCC2)cc1=O)B(O)O,-20.4% (active),31.3%,-66% (active),6.5% (active),31.3%,2.64% (active),-36.9% (active),1.6% (active)
O=C(/C=C/c1ccccc1)n1c(-c2ccc(Cl)cc2)nc2ccccc21,-4.25% (active),-50.5% (active),-44.3% (active),-55.1% (active),10.3%,-71.5% (active),5.08% (active),-62.9% (active)
O=C(/C=C/CN1CCOCC1)Nc1cc2c(Nc3ccc(F)c(Cl)c3F)ncnc2cc1OCCOC(F)F,1.51% (active),54.3%,69.1%,89.7%,60.7%,49.4%,69.1%,74.1%
CN(C)c1nc(N)c(N=O)c(N)n1,104%,115%,110%,108%,102%,105%,113%,108%
O=C(O)Cc1ccc2c(c1)Cc1cccnc1O2,89.3%,101%,103%,106%,94.6%,100%,99%,98.7%
COc1ccc(Cl)cc1NC(N)=S,96.3%,107%,104%,104%,96.2%,102%,102%,105%
COc1ccc(C(=O)c2cc(OC)c(OC)c(OC)c2)cc1/C=C/C(=O)c1ccc2c(c1)OCO2,33.1%,-10.4% (active),21.6%,-35.4% (active),19.8%,-78.6% (active),27.3%,-12% (active)
CC(C)(C)OC(=O)N1C/C(=C\c2cccs2)C(=O)/C(=C/c2cccs2)C1,82.5%,97.6%,99.7%,84.5%,39.1%,63.5%,106%,97.2%
CC(=O)Nc1ccc2c(c1)/C(=C\C=C/c1ccc([N+](C)(C)C)cc1)c1ccccc1-2,41.4%,94.6%,96%,99%,60.4%,70.3%,114%,97.1%
COc1ccc(C(=O)c2cc(OC)c(OC)c(OC)c2)cc1/C=C/C(=O)c1ccc(O)cc1,37.3%,7.62% (active),18.9%,-24.1% (active),12.1%,-23.2% (active),-22.4% (active),2.74% (active)
Nc1ccccc1C#C/C=C\C#Cc1cccc(O)c1,55.2%,44.8%,6.89% (active),32.4%,35.9%,42.3%,41.3%,27.9%
CCC1CCc2nc3sc(C(=O)Nc4ccccc4C)c(N)c3cc2C1 (stereo unspecified),63.6%,74.7%,-38.4% (active),26.9%,15.2%,25.5%,62.2%,29.6%
CCOC(=O)C1=C(CSC(=S)N(C2CCCCC2)C2CCCCC2)N(C)C(=O)NC1c1ccccc1 (stereo unspecified),50.2%,66.3%,58.1%,37.2%,46.4%,26.2%,71.9%,55.7%
O=C(O)c1ccc(-n2cc(CNc3ccc(C(F)(F)F)cc3)c(-c3ccccc3)n2)cc1,79.2%,99.1%,90.8%,98.2%,81.8%,101%,108%,84.7%
C=CCOc1cccc(/C=C/C(=O)c2sc(Nc3cccnc3)nc2C)c1,61.3%,44%,22.5%,15.5%,19.1%,20.3%,86.5%,24%
Nc1c(C(=O)Nc2ccccc2)sc2nc3c(cc12)CCC3,101%,81.7%,-1% (active),53.1%,51.8%,66.6%,89.4%,52.8%
NS(=O)(=O)c1ccc(CN2C(=O)c3cccc4cccc(c34)C2=O)cc1,78.1%,96.2%,114%,104%,93.9%,92.7%,107%,99.1%
Cc1cc2c(C(C)C)c(O)c(O)c(C=NCCCCC(=O)O)c2c(O)c1-c1c(C)cc2c(C(C)C)c(O)c(O)c(C=NCCCCC(=O)O)c2c1O,53.9%,41.6%,61%,37.1%,32.8%,33%,40.2%,25.6%
